The full list was thinned out, with hits kept by preference.
Epigenetic derep = regulators of epigenetic silencing causing reporter derepression in mouse cells; AID 1865; 280,000 compounds, 0.2% hits; Potency, µM (series often up to 53.9 µM), inactives show top-dose GFP activation, hits mostly activators; murine LDR cells, GFP reporter derepression, 30 h; note: % of control where 0% means no effect; nearly all actives have a fitted effect of over 60% in size
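Murine LDR cells carrying a silenced, genomically integrated CMV-driven GFP reporter were exposed to compound for 30 hours at 37 C. After PBS washes, GFP-positive cells (20–120 um objects) were counted by laser-scanning microplate cytometry.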
Apoferritin bind = candidate novel general anesthetic via apoferritin binding; Potency, µM (doses to about 77.5 µM), for inactives: at the top dose activity change, negative = displacement, hits mostly inhibitors; apoferritin/1-aminoanthracene competitive binding, fluorescence; 350,000 compounds, 0.074% hits; P02791; AID 485281; note: % is set by controls: 0 for no effect and ±100 for the full control effect; nearly all actives have a fitted effect of over 20% in size
Target sequence (P02791 2-175 limits assumed): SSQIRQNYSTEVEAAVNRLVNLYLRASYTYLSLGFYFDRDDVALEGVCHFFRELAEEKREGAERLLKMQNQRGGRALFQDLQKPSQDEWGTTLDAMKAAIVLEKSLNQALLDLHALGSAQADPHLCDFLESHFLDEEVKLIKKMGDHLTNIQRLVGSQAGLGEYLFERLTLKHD
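Probe: 1-aminoanthracene (50% saturated, PBS). Protein: horse-spleen apoferritin, 10 uM. Incubation: 10 min, room temperature. Detection: 380 nm excitation, 535 nm emission. Analysis: normalized response, four-parameter Hill.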
HTT cytoprotect = protects HTT-Q103 PC12 cells, measured by ATP; PC12 HTT-Q103 induced, cytoprotection, ATP luminescence, 40 h; Potency, µM (top dose mostly 56.4 µM), inactives show cytoprotection (ATP increase), actives largely listed as activators; 230,000 compounds, 0.14% hits; AID 1471; note: % of control where 0% means no effect; nearly all actives have a fitted effect of over 45% in size
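ATP quantification (ATPlite) reports survival of PC12 cells in which tebufenozide, 100 nM final, switches on Htt exon 1 with 103 glutamines linked to GFP; compounds are titrated.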
TSG101-PTAP inh = blocks PTAP/TSG101 interaction to inhibit HIV-1 budding; Q99816; Fluorescence polarization, FITC-PTAP peptide / Tsg101 binding; Potency, µM (titrated, usually from 115 µM), inactives show at the highest dose activity change, negative = inhibition, hits mostly inhibitors; 340,000 tested, under 10 active; active = well fitted inhibition curve with a large enough effect in the main read-out, with a control signal flat, not every such curve was filed as active; inconclusive = small, poorly fitted or top-dose-only effect, or effect the other way, or a change in a side signal; inactive = no such curve, though single readings can be large or run the other way; note: % of control where 0% means no effect
Target sequence (Q99816 whole entry, looked up): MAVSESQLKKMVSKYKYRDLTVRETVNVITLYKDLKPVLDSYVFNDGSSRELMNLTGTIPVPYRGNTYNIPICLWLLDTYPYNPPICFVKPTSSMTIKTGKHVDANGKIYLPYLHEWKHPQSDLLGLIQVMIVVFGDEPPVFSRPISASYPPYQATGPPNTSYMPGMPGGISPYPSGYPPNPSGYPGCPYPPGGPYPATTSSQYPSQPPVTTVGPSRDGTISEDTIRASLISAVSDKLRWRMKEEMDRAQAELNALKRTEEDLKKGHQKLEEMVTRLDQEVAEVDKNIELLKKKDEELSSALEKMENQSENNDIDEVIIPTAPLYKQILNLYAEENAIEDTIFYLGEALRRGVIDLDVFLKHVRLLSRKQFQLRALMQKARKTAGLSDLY
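Tsg101 binding domain (10 uM final) was mixed with compound and a FITC-labeled PTAP peptide (50 nM final) in HEPES pH 7.5 buffer with NaCl, Tween 20, EDTA and TCEP; fluorescence polarization was read after 20 min at r.t.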
PINK1 expr mod = changes PINK1 expression. PINK1 immunofluorescence, high-content cytometry, 24 h. 410,000 compounds, 0.2% hits. Potency, µM (series often up to 76.6 µM), without a hit: at the highest dose activation (PINK1 increase), hits mostly activators; active = well fitted activation curve with a large enough effect; inconclusive = small, poorly fitted or top-dose-only effect; cell line not stated here; note: % of control where 0% means no effect; nearly all actives have a fitted effect of over 65% in size
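A stable cell line was treated with compounds at 5 concentrations for 24 hours, with CCCP as control. PINK1 levels and mitochondrial localization were measured by immunofluorescence with mitochondrial, cell and nuclear markers after fixation, read by laser-scanning cytometry.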
HttQ103 aggreg = reduces HttQ103-GFP aggregates in PC12 cells. PC12 HttQ103-GFP aggregates, Acumen cytometry, 40 h. Potency, µM (top dose mostly 46.1 µM), without a hit: at the highest dose activity change, negative = inhibition, most hits filed as inhibitors. 220,000 compounds, 1.1% hits. AID 1688; note: % is set by controls: 0 for no effect and ±100 for the full control effect; nearly all actives have a fitted effect of over 60% in size
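Steps: seed 1500 PC12 HTTQ103-GFP cells/well; add tebufenozide, 100 nM final; add compound titration; add ATPLite reagent; quantify GFP aggregates by laser scanning cytometry.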
The depositor's hits bear a star; ? = inconclusive; / = not tested or not shown; [ ] = remark or other dose. Unless noted, calls come from the whole dose curve; as a rule, active = well fitted curve in the direction sought with a large enough effect; inconclusive = small, poorly fitted or top-dose-only effect, or another doubt; inactive = no such curve, though single readings can be large; an effect the other way counts as inactive or inconclusive. Potency is the fitted concentration of half-maximal effect.

SMILES	Epigenetic derep	Apoferritin bind	HTT cytoprotect	TSG101-PTAP inh	PINK1 expr mod	HttQ103 aggreg
COc1cc(=O)n2c(c1C(=O)NCc1ccco1)CCN(Cc1cccc(Cl)c1)CC2	/	/	/	/	2%	/
CCC1(C2CCN(Cc3c(C)[nH]c4ccccc34)CC2)NC(=O)N(Cc2ccc3c(c2)OCO3)C1=O (centres undefined)	/	/	/	/	0%	/
C=CCn1c(NC(C)c2cc(Cl)ccc2O)nc2ccccc21 (centres undefined)	2%	?	-3%	-2%	24%	11µM*
COc1ccccc1C1=NNC(=Nc2cccc(S(=O)(=O)N(C)C)c2)SC1	-3%	-1%	?	0%	?	11µM*
COc1cc(/C=C2\SC(=O)N(c3cccc(Cl)c3)C2=O)cc([N+](=O)[O-])c1O	1%	-21%	15%[10 µM]	-10%	-1%	18%[9.22 µM]
CCOc1ccc(C2=C(C(=O)CC)Sc3nncn3N2C(=O)CC)cc1	-1%	-11%	/	/	0%	/
COc1ccc(C2CC(C(F)(F)F)n3nc(C(=O)NCc4c(C)nn(C)c4C)c(Cl)c3N2)cc1 (centres undefined)	-1%	-23%	-12%	-2%	5%[38.3 µM]	8.9µM*
Cc1ccc(-c2nc(C(Cl)Cl)c3ccccc3n2)cc1	-3%	0%	-80%[10 µM]	-1%	-2%	0.89µM*
N#Cc1c2ccc(O)cc2n2ccccc12	-1%	237%	-24%	-9%	-1%	10µM*
CCN(CC)S(=O)(=O)c1ccc(C)c(NC(=O)CNc2cccc(S(=O)(=O)N3CCOCC3)c2)c1	/	/	/	-1%	7%	/
Cc1c(C(=O)Nc2ccccc2)c2ccc(C(F)(F)F)cc2n1O	/	/	/	-1%	45µM*	/
CN1/C(=C\C(=O)c2cncc(Br)c2)C(C)(C)c2ccccc21	1%	-14%	7%[10 µM]	2%	2%	16µM*
Cc1cc(C)n(C(=O)/C(C#N)=N/Nc2cc(Cl)cc(Cl)c2)n1	-1%	-21%	-161%	-1%	25µM*	13µM*
Cc1ccc(S(=O)(=O)Nc2ccc3nc(C)sc3c2)cc1	1%	-22%	-48%	0%	-1%	14µM*
CCCCCCCCn1ccc(=N)cc1	10%	0%	-64%[10 µM]	1%	2%	-45%[9.22 µM]
CCOC(=O)c1cnc(-n2nc(C)cc2C)nc1Nc1ccccc1OC	-1%	-11%	-13%	/	/	2%
COc1cc(=O)n2c(c1C(=O)NC(C)c1ccco1)CCN(C(=O)c1cccc(C)c1C)CC2 (centres undefined)	/	/	/	/	0%	/
COCc1c(C(=O)N2CCC(N3CCCCC3)CC2)cnn1-c1ncc(C)c(-c2cccs2)n1	/	/	/	/	0%	/
COc1ccc(CN2CCOc3ccc(CN4CCC(O)(c5cccnc5)CC4)cc3C2)c(C)c1C	/	/	/	/	0%	/
Cc1ccc(C(C)C)c(OCC(=O)NCC2(N(C)C)CCCCC2)c1	2%	-1%	/	/	3%	/
CO/N=C/c1ccc(N2CCN(C(=O)c3ccc(Cl)cc3Cl)CC2)c([N+](=O)[O-])c1	-1%	?	-69%	-7%	-21%[38.3 µM]	18µM*
Cc1cc(C(=O)N/N=C/c2cc([N+](=O)[O-])ccc2O)c2ccccc2n1	1%	-11%	32%[10 µM]	0%	-1%	7.1µM*
Cc1cccc(N2C(=O)CC(Sc3nnc(C)s3)C2=O)c1 (centres undefined)	-1%	8%	-4%[10 µM]	0%	0%	14µM*
CC(=O)c1ccc(OCc2cc(C(=O)N3CCCCCCC3)no2)cc1	/	5µM*	/	-1%	0%	/
O=C(N/N=C/c1cc(Cl)ccc1O)C(=O)Nc1ccccc1OC(F)(F)C(F)F	-1%	0%	/	0%	4%	?
SMILES	Epigenetic derep	Apoferritin bind	HTT cytoprotect	TSG101-PTAP inh	PINK1 expr mod	HttQ103 aggreg
O=S(=O)(c1ccc(OCC(O)CN2CCCCC2)cc1)N1CCOCC1 (centres undefined)	0%	-5%	-7%	-4%	-2%	8%
Cc1ccc(N=Cc2cc3c(cc2O)OC(N)=C(C#N)C3c2ccccc2)cc1 (centres undefined)	1%	-8%	-16%[1.9 µM]	6%	-2%	10µM*
O=[N+]([O-])c1cc(CN2CCN(c3cccc(C(F)(F)F)c3)CC2)c2cccnc2c1O	1%	?	-138%	-7%	4%	8.9µM*
Cc1nc2c(Br)cc(Br)cc2cc1O	6%	-6%	-2%	-9%	0%	11µM*
COc1ccc(-c2nnc3ccc(SC(C)C)nn23)cc1OC	/	/	/	/	2%	/
COC(=O)C1CCCCN1Cc1ccc2c(c1)CN(C(=O)c1cc(C)nc3cc(F)ccc13)CCO2 (centres undefined)	/	/	/	/	-1%	/
O=C(c1cnn(-c2ccccc2)c1)c1ccccc1O	0%	-12%	2%[10 µM]	-4%	2%	11µM*
CCCCC[C@H](O)C/C=C1/C(=O)C=C[C@@H]1C/C=C\CCCC(=O)O	-2%	-9%	11µM*	/	/	/
CC(C)(C)Nc1nc(C#N)nc(Nc2ccccc2)n1	/	-19%	/	/	/	/
O=c1c(O)c(-c2cccs2)oc2ccc(Cl)cc12	0%	182%	23%	-4%	0%	14µM*
O=C(CCCC(=O)NCC1CCCO1)NCC1CCCO1 (centres undefined)	0%	-5%	-11%	-5%	4%	-10%
COc1ccc(/C=c2\[nH]c(=O)/c(=C/c3ccc(OC)c(OC)c3)[nH]c2=O)cc1OC	/	/	/	/	0%	/
Cc1ccc(/C=N/NS(=O)(=O)c2ccc([N+](=O)[O-])cc2)o1	1%	-6%	41%[10 µM]	-1%	3%	?
Cc1cccc(C)c1N/C=C/c1onc(C)c1[N+](=O)[O-]	?	-17%	-13%	-4%	40µM*	-4%
O=C(CCn1c(=O)[nH]c2ccccc21)NCC1Cc2cc(Cl)cc(-c3ccncc3)c2O1 (centres undefined)	/	/	/	/	-1%	/
Cn1c(=O)c2c(nc(NCc3ccccc3)n2Cc2ccc(Cl)c(Cl)c2)n(C)c1=O	5%	3%	/	/	0%	/
COc1cccc(N2CCN(c3ncnc4c3[nH]c3ccc(F)cc34)CC2C)c1 (centres undefined)	3%	49%	-126%	0%	-4%	6.3µM*
CCCOCc1ccc(O)c2ncccc12	3.5µM*	-4%	-57%[10 µM]	-8%	9%	-44%[9.22 µM]
COc1ccc(/C=C/C(=O)Nc2ccc(OC)cc2[N+](=O)[O-])cc1	?	-8%	-2%[10 µM]	-1%	45µM*	-4%
O=C1CC2(CCCCC2)CC(=O)N1CCc1ccccc1	/	/	/	-2%	3%	/
O=C(CC1(O)C(=O)N(Cc2ccc3c(c2)OCO3)c2ccccc21)c1ccccc1 (centres undefined)	4%	?	-72%[10 µM]	-9%	-1%	-1%
